In PubChem BioAssay (NCATS):
Inconclusive results are not listed. A call without a number means that no potency is given here. The source made the active and inactive calls. Calls come from the whole dose curve; as a rule, active = well fitted inhibition curve with a large enough effect; inconclusive = small, poorly fitted or top-dose-only effect; inactive = flat fitted curve, though single readings scatter.

Assay: qHTS to identify inhibitors of the type 1 interferon - major histocompatibility complex class I in skeletal muscle: primary screen against the NCATS LOPAC collection (AID 1347405);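 note: lytic HiBiT luminescence reporting HLA-B protein level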
Conditions: iHSKM muscle cells, IFN-b-induced MHC-I HiBiT luminescence, 24 h; series mostly up to 45.9 µM
Method in brief: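 Cells: C25cl48 human myoblasts, HiBiT-tagged HLA-B*08:01, stimulated with IFN-beta 4.0 ng/ml. Compounds are titrated 1:4.3 over 7 points from 46 uM final and incubated 24 hrs; endogenous MHC class I is quantified by HiBiT lytic luminescence.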
Potency is the fitted concentration of half-maximal effect.

SMILES	Potency
NC[C@H]1O[C@@H](n2cnc3c(N)ncnc32)[C@H](O)[C@@H]1O	inactive
CCCCCCCCc1ccc(-c2ccc(C(=O)O)cc2)cc1	inactive
CN1C2CCC1CC(OC(=O)C(O)c1ccccc1)C2 (configuration not stated)	inactive
COc1cc(C(O)CO)ccc1OS(=O)(=O)O (configuration not stated)	inactive
S=C(S)OC1CC2CC1C1CCCC21 (configuration not stated)	inactive
CNc1ncnc2c1ncn2[C@@H]1O[C@H](CO)[C@@H](O)[C@H]1O	inactive
CN(C)C(N)=NCCC[C@H](N)C(=O)O	inactive
CCCCCCCC/C=C\CCCCCCCC(=O)NCCO	inactive
COc1ccccc1CN[C@@H]1CCCN[C@@H]1c1ccccc1	inactive
CC(C)CC(NP(=O)(O)O[C@@H]1O[C@@H](C)[C@H](O)[C@@H](O)[C@H]1O)C(=O)NC(Cc1c[nH]c2ccccc12)C(=O)O (some centres not stated)	inactive
S=c1[nH]c(-c2ccccc2)cn1-c1ccccc1	inactive
COC(=O)c1c(C)[nH]c(C)c1C(=O)c1ccccc1Cc1ccccc1	inactive
NCC1OC(O[C@H]2[C@H](O)[C@@H](OC3C(O)C(N)CC(N)C3OC3OC(CO)C(O)C(O)C3N)O[C@@H]2CO)C(N)C(O)C1O (some centres not stated)	inactive
CC(=O)N[C@H](C(=O)O)C(C)(C)SN=O	inactive
Cc1cc(NC(=O)Nc2ccc3c(ccn3C)c2)sn1	inactive
O=C(CCCCCN1CCN(c2ccccc2-c2ccccc2)CC1)NC1CCCc2ccccc21 (configuration not stated)	inactive
NCCSSCCN	inactive
CNCC[C@H](Oc1ccc(C(F)(F)F)cc1)c1ccccc1	inactive
COc1ccc(C(=O)/C(Cc2cc(OC)c(OC)c(OC)c2)=C(\C(=O)O)c2ccc3c(c2)OCO3)cc1	14.1 µM (active)

SMILES	Potency
COc1cccc(OC)c1OCCNCC1COc2ccccc2O1 (configuration not stated)	inactive
Cn1c(=O)c2[nH]c(-c3ccccc3)nc2n(C)c1=O	inactive
Cc1ccc(S(=O)(=O)/C=C/C#N)cc1	12.6 µM (active)
CCNC(=O)[C@H]1O[C@@H](n2cnc3c(N)nc(NCCc4ccc(CCC(=O)O)cc4)nc32)[C@H](O)C1O (some centres not stated)	inactive
CC(=O)SCC[N+](C)(C)C	inactive
NCCCCC(=O)O	inactive
CN(CCCOc1ccc(Cc2ccccc2)cc1)CCC(=O)O	inactive
C[N+]1(C)CCC(OC(=O)C(c2ccccc2)c2ccccc2)CC1	inactive
CC1OC1P(=O)(O)O (configuration not stated)	inactive
N[C@H](CCCP(=O)(O)O)C(=O)O	inactive
O=C(CCc1ccncc1)NNC(=O)N1Cc2ccccc2Oc2ccc(Cl)cc21	inactive
c1ccc(-c2ccccn2)nc1	inactive
COc1ccc(/C=C2\COc3ccc(C)cc3C2=O)cc1O	14.1 µM (active)
NCCCCCCCCCCN	inactive
O=C(O)CC[C@@H](C(=O)O)N1C(=O)c2ccccc2C1=O	inactive
CCCCCCCCCCCCCCCC(=O)OC(CC(=O)O)C[N+](C)(C)C (configuration not stated)	inactive
O=C(c1ccc(Cl)cc1)N1CCN(c2ccc([N+](=O)[O-])c3ncccc23)CC1	inactive
O=Nc1ccc2oc(=O)ccc2c1	inactive
